# Measurements as given in PubChem BioAssay (EPA / NIEHS).
# The source made the active and inactive calls. The calls were made as follows: active = hit-call score of the fitted dose curve at least 0.9, where 1 is the maximum; inactive = score below 0.9.
# Assay: ATG_RORE_CIS: Attagene CIS-FACTORIAL HepG2 Assay for human RAR-related Orphan Receptor Element (RORE) (AID 2282959)
# Conditions: HepG2 Attagene cis-factorial RORE reporter, mRNA; actives raise or lower the signal
# Description: ATG_CIS is a cell-based, multiplexed-readout assay that uses HepG2, a human liver cell line, with measurements taken at 24 hours after chemical dosing in a 24-well plate.ATG_RORE_CIS is one of 52 assay component(s) measured or calculated from the ATG_CIS assay. It is designed to make measurements of mRNA induction, a form of inducible reporter, as detected with fluorescence intensity signals by Reverse transcription polymerase chain reaction (RT-PCR) and Capillary electrophoresis technology.Data from the assay component ATG_RORE_CIS was analyzed into 1 assay endpoint. This assay endpoint, ATG_RORE_CIS, was analyzed with bidirectional fitting relative to DMSO as the negative control and baseline of activity. Using a type of inducible reporter, measures of mRNA for gain or loss-of-signal activity can be used to understand the reporter gene at the transcription factor-level as they relate to the gene RORA and RORB and RORC. Furthermore, this assay endpoint can be referred to as a primary readout, because this assay has produced multiple assay endpoints where this one serves a reporter gene function. To generalize the intended target to other relatable targets, this assay endpoint is annotated to the nuclear receptor intended target family, where the subfamily is orphan.
# Human liver HepG2 cells are transiently transfected with multiple reporter transcription units (MRTUs) in 6-well plates using FuGene 6 reagent (Roche; 3 ml FuGene/1 mg DNA). The MRTU constructs are regulated by a cis-regulating element (promoter). […] A major difference between the CIS and TRANS system is that in CIS activities of endogenous TFs are measured, whereas the TRANS assay evaluates changes in activities of exogenous, chimeric NR-Gal4 proteins. […] At the end of 24 hour incubation, total RNA was isolated using TriZol reagent (Invitrogen). The isolated RNA is then reverse-transcribed using oligo(dT) primer and Mo-MLV reverse transcriptase (Invitrogen) with DNAse I (Ambion) treatment for 30 min. The one-tenth of the produced cDNA was amplified by PCR using Taq DNA polymerase (Invitrogen) and two reporter sequence-specific primers. The PCR products were fluorescently labeled by primer extension with 6-arboxyfluorescein (6-FAM) 5'-labeled reporter sequence-specific primer (2 min at 95 C, 20 s at 68 C and 10 min at 72 C) and these products were digested with 5U of HpaI (New England Biolabs) for 2h at 37 C. The fragments were purified using Qiaquick PCR columns (Qiagen), analyzed on an ABI 3130xL genetic analyzer (Applied Biosystems) with peak positions identified by using a set of X-rhodamine (ROX)-labeled MapMarker1000 molecular weight standards (BioVentures). The raw capillary electrophoresis data was processed using Attagraph software (Attagene).
SMILES,outcome,AC50
CC(=O)OCc1ccccc1,inactive,–
Cc1cccc(C(C)(C)C)c1O,inactive,–
O=C1CCCCC1C1CCCCC1 (stereo not given),inactive,–
O=S(=O)(O)c1ccc(Nc2nc(Nc3ccc(C=Cc4ccc(Nc5nc(Nc6ccc(S(=O)(=O)O)cc6)nc(N(CCO)CCO)n5)cc4S(=O)(=O)O)c(S(=O)(=O)O)c3)nc(N(CCO)CCO)n2)cc1,inactive,–
CC(=O)OC1CCCCC1C(C)(C)C (stereo not given),inactive,–
C=CC(=O)OCCCCCCCC(C)C,–,100 µM (active)
CCOC(=O)CC(=O)c1ccccc1,inactive,–
COC(=O)c1ccccc1C,inactive,–
C=CCCCCCCCCOC(C)=O,inactive,–
c1ccc(Nc2cccc3ccccc23)cc1,inactive,–
CCCCCCCCCCCCc1ccc(O)cc1,inactive,–
O=C1c2ccccc2C(=O)c2cc(S(=O)(=O)O)ccc21,inactive,–
O=C(O)C(F)(F)C(F)(F)C(F)(F)C(F)(F)C(=O)O,inactive,–
Cc1ccc([N+](=O)[O-])cc1N,inactive,–
NC(=O)Nc1ccccc1,inactive,–
CCCCc1ccc(Cl)cc1,inactive,–
CCCCCCCC(=O)OCC,inactive,–
CO[Si](CCCS)(OC)OC,inactive,–
CCOC(=O)c1ccccc1C,inactive,–
CCOC(=O)C1=NOC(c2ccccc2)(c2ccccc2)C1,inactive,–

SMILES,outcome,AC50
Nc1ccc(C(=O)O)cc1,inactive,–
CC(=O)OC1CCCCC1,inactive,–
O=C1CCCN1C1CCCCC1,inactive,–
CC1=CP(=O)(c2ccccc2)CC1 (stereo not given),inactive,–
CC(Cl)COP(=O)(OCC(C)Cl)OCC(C)Cl (stereo not given),inactive,–
CC1(C)CC(O)CC(C)(C)N1[O],inactive,–
CC(C)OC(=O)c1ccccc1,inactive,–
CCOC(=O)c1ccc(C)cc1,inactive,–
CCC[Si](OC)(OC)OC,inactive,–
CC1(C)C(=O)N(CO)C(=O)N1CO,inactive,–
CC(=O)c1ccc(S(=O)(=O)NC(=O)NC2CCCCC2)cc1,inactive,–
CCCCCCCCC(CO)CCCCCC (stereo not given),inactive,–
O=C(Nc1ccccc1)c1cc(Cl)ccc1O,–,15.5 µM (active)
C=CC(=O)NCOCCCC,inactive,–
CCCCC(=O)O,inactive,–
CC(C)c1cc(C(C)C)cc(C(C)C)c1,inactive,–
N#Cc1ccc(C2CCCc3cncn32)cc1 (stereo not given),inactive,–
C=Cc1ccc(OC(C)=O)cc1,inactive,–
O=C(O)C1CCC(C(=O)O)CC1 (stereo not given),inactive,–
CC/C=C\CCOC(=O)c1ccccc1O,inactive,–
